Compound activity deposited in PubChem by several laboratories.
Mtb UGM inh: Mtb UDP-galactopyranose mutase inhibition. hit rate 0.06% among 320,000. purified UGM, fluorescence polarization probe displacement. P9WIQ1. AID 504406. inhibition, % at 10 µM; in the data active = inhibition above about 10%, passing the limit was not always enough
GDH-TPI counter-1: GDH-TPI coupled enzyme inhibition counter-screen | GDH-TPI coupled enzyme counterscreen, NADH absorbance | hit rate 1.2% among 360,000 | AID 588335 | inhibition, % at 4.8 µM; in the data active = inhibition above about 30%;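 also: 0% = DMSO wells and 100% = wells lacking the enzyme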
FBA Mtb inh: inhibits M. tuberculosis FBA enzyme. hit rate 2.3% among 360,000. inhibition, % at 1 µM. purified M. tuberculosis FBA, fluorescence read-out. AID 588726;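 also: 0% = vehicle and 100% = reference inhibitor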
RecA intein inh: Mtb RecA intein splicing inhibition. cell-free RecA intein splicing, fluorescence. hit rate 0.75% among 290,000. inhibition, % (test concentration not listed); in the data active = inhibition above about 30%;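 also: 0% = vehicle wells and 100% = reference inhibitor control wells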
Rv3671c protease: inhibits the M. tuberculosis serine protease Rv3671c. P9WHR9. inhibition, % at 5.96 µM. hit rate 0.048% among 320,000; in the data active = inhibition above about 38%;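 also: extracellular domain of Rv3671c used as enzyme; 0% = enzyme with DMSO and 100% = no enzyme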
Target sequence (P9WHR9 whole entry, looked up, the tested form may be a part): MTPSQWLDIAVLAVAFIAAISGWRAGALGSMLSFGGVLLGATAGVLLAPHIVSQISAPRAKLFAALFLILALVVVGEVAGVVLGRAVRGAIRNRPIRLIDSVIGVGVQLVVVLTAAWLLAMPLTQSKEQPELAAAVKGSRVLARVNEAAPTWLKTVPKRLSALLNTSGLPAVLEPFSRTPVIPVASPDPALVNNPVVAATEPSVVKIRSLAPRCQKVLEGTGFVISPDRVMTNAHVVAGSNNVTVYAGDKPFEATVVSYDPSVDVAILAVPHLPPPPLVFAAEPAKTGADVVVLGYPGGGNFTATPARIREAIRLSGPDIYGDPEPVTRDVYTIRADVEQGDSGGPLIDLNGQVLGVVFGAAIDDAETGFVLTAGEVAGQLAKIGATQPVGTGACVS
Mtb bLac sens: beta-lactam sensitization of Mtb H37Rv; M. tuberculosis H37Rv growth with meropenem, percent inhibition; inhibition, % at 25 µM; hit rate 0.27% among 330,000; AID 434955; call rule not given here;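 also: growth measured after seven days incubation then overnight dye step; 0% = bacteria only wells and 100% = bacteria with antibiotic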
Mtb FBA inh conf: confirmation of M. tuberculosis fructose-bisphosphate aldolase inhibitors | hit rate 78% among 5,600 | shares compounds with FBA Mtb inh | AID 651616 | purified M. tuberculosis FBA, fluorescence read-out | inhibition, % at 1 µM;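 also: 0% = vehicle wells and 100% = reference inhibitor wells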
GDH-TPI counter-2: counter-screen for M. tuberculosis FBA inhibitors: GDH-TPI coupled enzyme inhibition | shares compounds with FBA Mtb inh | GDH-TPI coupled enzyme counterscreen, fluorescence | inhibition, % at 1 µM | hit rate 81% among 5,600 | AID 652141; in the data active = inhibition above about 10%
* marks the source's active call; other numbers are inactive results. The list is not random: actives were taken first. Their share in the collection is about 4%. Rule as the data show it, unless noted: active = inhibition above about 27%; inactive = the rest.

How did CCOC(=O)c1cc2nc(-c3ccco3)cc(C(F)(F)F)n2n1 do in these assays?
Mtb UGM inh: 3; GDH-TPI counter-1: 7; FBA Mtb inh: 28*; RecA intein inh: -18; Rv3671c protease: -11; Mtb bLac sens: 17; Mtb FBA inh conf: active; GDH-TPI counter-2: active

What do the screens show for `CCOC(=O)C1=C(N)n2c(s/c(=C/c3ccco3)c2=O)=C(C(=O)OC)C1c1ccco1` (configuration not stated)?
Mtb UGM inh: 1; GDH-TPI counter-1: -6; FBA Mtb inh: -6; RecA intein inh: 2; Rv3671c protease: -8; Mtb bLac sens: -2

How did Cn1c(-c2cc3ccccc3oc2=O)nc2ccccc21 do in these assays?
Mtb UGM inh: 0; GDH-TPI counter-1: 17; FBA Mtb inh: 1; RecA intein inh: -1; Rv3671c protease: 2; Mtb bLac sens: 0

How did Cc1ccc(Cn2c(=N)c(C#N)cc3c(=O)n4cccc(C)c4nc32)cc1 do in these assays?
Mtb UGM inh: 1; RecA intein inh: -8; Rv3671c protease: -13; Mtb bLac sens: -4

What do the screens show for `COc1ccc(S(=O)(=O)N(C)C[C@H]2OCc3cn(nn3)CCCC(=O)N([C@@H](C)CO)C[C@@H]2C)cc1`?
FBA Mtb inh: 2

Results for Cc1coc2c1c(C)cc1oc(=O)c(CC(=O)NCCCCCC(=O)O)c(C)c12 ?
Mtb UGM inh: -1; GDH-TPI counter-1: 2; FBA Mtb inh: 62*; RecA intein inh: -2; Rv3671c protease: 3; Mtb bLac sens: 6; Mtb FBA inh conf: active; GDH-TPI counter-2: 175*

How did CC(=O)N1CCc2cc(S(=O)(=O)CCC(=O)Nc3ccccc3F)ccc21 do in these assays?
Mtb UGM inh: 1; GDH-TPI counter-1: 8; FBA Mtb inh: -2; RecA intein inh: 0; Rv3671c protease: 6; Mtb bLac sens: 1

How did CNC(=O)c1cc2cc(OC)ccc2oc1=N do in these assays?
Mtb UGM inh: 1; GDH-TPI counter-1: 6; FBA Mtb inh: 54*; RecA intein inh: -59; Rv3671c protease: 0; Mtb bLac sens: 4; Mtb FBA inh conf: 28*; GDH-TPI counter-2: 16*

Results for Cc1ccc2cc3cc(C(=O)NC4CCCCC4)oc3nc2c1 ?
Mtb UGM inh: 0; GDH-TPI counter-1: 14; FBA Mtb inh: 39*; RecA intein inh: 1; Rv3671c protease: 1; Mtb bLac sens: 4; Mtb FBA inh conf: active; GDH-TPI counter-2: active

Results for COc1ccc(-c2cc3nc(NCCCN(C)C)n(C)c(=O)c3s2)cc1OC ?
GDH-TPI counter-1: 20; FBA Mtb inh: 47*; Mtb FBA inh conf: 129*; GDH-TPI counter-2: 86*

How did O=C1c2ccccc2NC2(CCCC2)N1N=C1CCCC1 do in these assays?
Mtb UGM inh: 0; GDH-TPI counter-1: 14; FBA Mtb inh: 6; RecA intein inh: -2; Rv3671c protease: 1; Mtb bLac sens: 4

Results for C=C(Cl)COc1cc(C)cc2oc(=O)cc(CC)c12 ?
Mtb UGM inh: -1; GDH-TPI counter-1: 4; FBA Mtb inh: 32*; RecA intein inh: -2; Rv3671c protease: -1; Mtb bLac sens: 1; Mtb FBA inh conf: 146*; GDH-TPI counter-2: 118*

Results for Oc1ccc2ccccc2c1C=Nc1ccccc1-c1nc2ccccc2[nH]1 ?
Mtb UGM inh: 0; GDH-TPI counter-1: 9; FBA Mtb inh: 67*; RecA intein inh: -10; Rv3671c protease: -11; Mtb bLac sens: 3; Mtb FBA inh conf: 62*; GDH-TPI counter-2: 38*

Results for O=C1Cn2nnc(-c3ccccc3)c2C2c3ccccc3CCN12 (configuration not stated) ?
FBA Mtb inh: 1

What do the screens show for `O=CNc1cc(-c2ccc(C(=O)NC3CC3)cc2)cn2c(-c3ccc(F)cc3)cnc12`?
GDH-TPI counter-1: 1; FBA Mtb inh: 3

What do the screens show for `O=C1CN(Cc2ccccc2)C(=NCc2ccco2)S1`?
Mtb UGM inh: 0; GDH-TPI counter-1: 3; FBA Mtb inh: 28*; RecA intein inh: 10; Rv3671c protease: -2; Mtb bLac sens: -1; Mtb FBA inh conf: 184*; GDH-TPI counter-2: 163*

How did CC(OC(=O)c1ccccc1NCc1ccco1)C(=O)Nc1ncc(Cl)cc1Cl (configuration not stated) do in these assays?
Mtb UGM inh: 1; GDH-TPI counter-1: -5; FBA Mtb inh: 57*; RecA intein inh: 3; Rv3671c protease: -2; Mtb bLac sens: -10; Mtb FBA inh conf: 9; GDH-TPI counter-2: -7

How did COc1ccc(Oc2coc3cc(OC(=O)/C=C/c4ccccc4)ccc3c2=O)cc1 do in these assays?
GDH-TPI counter-1: -4; FBA Mtb inh: 1; RecA intein inh: 1; Rv3671c protease: -1; Mtb bLac sens: 0

Results for CCc1cc(=O)oc2cc(C)cc(OCC(=O)NCc3cccnc3)c12 ?
Mtb UGM inh: -2; GDH-TPI counter-1: -1; FBA Mtb inh: 72*; RecA intein inh: 0; Rv3671c protease: 1; Mtb bLac sens: -8; Mtb FBA inh conf: active; GDH-TPI counter-2: active

What do the screens show for `Cc1ccccc1CC(=O)Nc1ccc2c(C)cc(=O)oc2c1`?
Mtb UGM inh: -3; GDH-TPI counter-1: 3; FBA Mtb inh: 94*; RecA intein inh: -1; Rv3671c protease: 0; Mtb bLac sens: 4; Mtb FBA inh conf: 7; GDH-TPI counter-2: 7

What do the screens show for `CC(=O)n1c(-c2ccccc2)c(-c2ccccc2)n(C)c1=O`?
Mtb UGM inh: 2; GDH-TPI counter-1: -4; FBA Mtb inh: 50*; RecA intein inh: 2; Rv3671c protease: -2; Mtb bLac sens: -4; Mtb FBA inh conf: 78*; GDH-TPI counter-2: 50*

What do the screens show for `COc1ccc2oc(=O)c(C(=O)n3ccc(C)n3)cc2c1`?
Mtb UGM inh: 4; GDH-TPI counter-1: 16; FBA Mtb inh: 40*; Rv3671c protease: 0; Mtb bLac sens: 2; Mtb FBA inh conf: 78*; GDH-TPI counter-2: 54*

Results for CC1(C(=O)NS(=O)(=O)c2cccc(OC(F)F)c2)CCN1C(=O)C/C=C/c1ccccc1 (configuration not stated) ?
GDH-TPI counter-1: -2; FBA Mtb inh: -2

What do the screens show for `O=C(Cn1ccc(C(F)(F)F)n1)N/N=C/c1ccc(N2CCOCC2)cc1`?
Mtb UGM inh: 1; GDH-TPI counter-1: 31; FBA Mtb inh: 39*; RecA intein inh: 1; Rv3671c protease: 1; Mtb bLac sens: 0; Mtb FBA inh conf: 127*; GDH-TPI counter-2: 102*
